Screens: PubChem, National Center for Advancing Translational Sciences (NCATS)
This excerpt belongs to a sample that is enriched for hits.
KDM5B inh – KDM5B demethylase inhibition; Potency, µM (doses to about 57.7 µM), usual class: inhibitors; AID 1347165; Q9UGL1; 220,000 tested, 2.6% active; KDM5B demethylase, FDH-coupled NADH fluorescence (FDH is formaldehyde dehydrogenase); active means well fitted inhibition curve with a large enough effect; further: nearly all actives have a fitted effect of over 70% in size
Target sequence (Q9UGL1 whole entry, looked up): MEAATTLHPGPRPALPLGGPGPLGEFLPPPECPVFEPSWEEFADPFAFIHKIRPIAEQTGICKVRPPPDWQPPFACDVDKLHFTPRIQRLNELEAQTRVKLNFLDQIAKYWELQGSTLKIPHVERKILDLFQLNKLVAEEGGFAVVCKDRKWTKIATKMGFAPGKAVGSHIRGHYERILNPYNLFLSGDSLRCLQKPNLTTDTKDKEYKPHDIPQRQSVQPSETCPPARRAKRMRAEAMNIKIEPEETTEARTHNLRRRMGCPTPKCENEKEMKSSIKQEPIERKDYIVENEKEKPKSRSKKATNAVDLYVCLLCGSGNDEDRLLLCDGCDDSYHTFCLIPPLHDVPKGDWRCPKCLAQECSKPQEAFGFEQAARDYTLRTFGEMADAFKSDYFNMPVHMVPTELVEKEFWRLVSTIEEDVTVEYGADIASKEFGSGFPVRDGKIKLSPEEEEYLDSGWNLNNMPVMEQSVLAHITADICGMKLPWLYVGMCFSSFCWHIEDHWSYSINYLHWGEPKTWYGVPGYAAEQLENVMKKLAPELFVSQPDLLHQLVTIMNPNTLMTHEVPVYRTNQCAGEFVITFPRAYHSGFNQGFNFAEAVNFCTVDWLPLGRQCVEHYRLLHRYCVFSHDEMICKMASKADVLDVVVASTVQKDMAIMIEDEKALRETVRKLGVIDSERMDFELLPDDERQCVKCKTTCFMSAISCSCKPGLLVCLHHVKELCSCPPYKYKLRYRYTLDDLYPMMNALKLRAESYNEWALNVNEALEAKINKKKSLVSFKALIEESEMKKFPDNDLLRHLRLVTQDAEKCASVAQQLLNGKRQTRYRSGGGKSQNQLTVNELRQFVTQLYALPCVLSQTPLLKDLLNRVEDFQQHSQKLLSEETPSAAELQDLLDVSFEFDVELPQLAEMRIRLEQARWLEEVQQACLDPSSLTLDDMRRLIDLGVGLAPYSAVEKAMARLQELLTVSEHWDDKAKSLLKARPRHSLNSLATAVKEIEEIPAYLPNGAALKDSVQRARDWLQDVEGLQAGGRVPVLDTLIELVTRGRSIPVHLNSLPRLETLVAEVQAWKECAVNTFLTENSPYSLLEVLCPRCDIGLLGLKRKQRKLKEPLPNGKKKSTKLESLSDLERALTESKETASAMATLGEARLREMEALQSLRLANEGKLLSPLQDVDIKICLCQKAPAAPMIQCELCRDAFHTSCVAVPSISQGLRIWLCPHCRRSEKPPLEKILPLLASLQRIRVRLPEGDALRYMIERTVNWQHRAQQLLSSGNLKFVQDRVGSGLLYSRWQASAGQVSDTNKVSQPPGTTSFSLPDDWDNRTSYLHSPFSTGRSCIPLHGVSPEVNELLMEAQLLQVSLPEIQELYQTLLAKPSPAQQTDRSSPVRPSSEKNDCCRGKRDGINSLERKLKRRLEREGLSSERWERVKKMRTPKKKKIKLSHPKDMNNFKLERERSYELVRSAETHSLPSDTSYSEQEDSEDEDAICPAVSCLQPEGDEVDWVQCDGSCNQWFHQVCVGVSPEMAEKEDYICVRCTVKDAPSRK
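Coupled FDH/NAD⁺ fluorescence readout. KDM5BΔAP 200 nM final; compound titration, 10 min RT preincubation; substrate mix 12.5 µM H3K4me3, 25 µM 2-OG, 50 µM Fe(II), 100 µM ascorbate, 0.25 mM NAD⁺, 0.25 U/mL FDH; ΔRFU over 30 min.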
Numbers stand for hits; - = inactive.

SMILES	KDM5B inh
Cc1cc(-n2nnnc2N2CCN(C(=O)Nc3ccc(C)c(F)c3)CC2)ccc1F	-
O=C(Nc1nc2ccccc2s1)c1ccc2c(c1)OCCN(CCC(F)(F)F)C2	31.6µM
N#CCCN(C(=O)Cn1nc(Cc2cccnc2)c2ccccc2c1=O)c1ccccc1	-
CN(CCOc1ccccc1F)Cc1nc(N)nc(N(C)C)n1	-
Cc1nnc(NC(=O)c2cccc3c2ccn3C)s1	-
COc1ncccc1-c1nccc2c(=O)cc(N(C)C)oc12	35µM
CCOc1cc(C(=O)Nc2nc(C)cs2)ccc1OCc1ccncc1	-
Cc1ccc(-c2cnc(SCC(=O)Nc3cccc(F)c3)o2)cc1C	-
CNc1cc(C)nc(N2CC[C@H](N3CCOCC3)[C@H](CCC(=O)O)C2)n1	-
Fc1nc(F)c(F)c(Sc2nc3ccccc3s2)c1F	-
O=C(C1CCN(c2cnn(CC3CC3)c(=O)c2)C1)N1CCc2ccccc2C1 (stereo not drawn)	-
COc1ccc2cc1Nc1ccc(cc1)C[C@H](NCC1CC1)C(=O)N(C)[C@@H](C(=O)Nc1ccccc1)C2	-
CCCCCCCCS(=O)CC(O)CCl (stereo not drawn)	-
Cc1noc(C(C)Sc2nc(C3CC3)nc3ccccc23)n1 (stereo not drawn)	-
Cc1cc2cc(C(=O)N3CCN(c4ncccc4C#N)CC3)ccc2o1	28.2µM
COc1ccc(-c2nnc3ccc(NC4CCCCC4)nn23)nc1	32µM
CN(C)c1ccc(-c2ccnc(N[C@H]3CO[C@H]4[C@@H]3OC[C@H]4OC(=O)Nc3ccc(Oc4ccccc4)cc3)n2)cc1	-
NC(=O)Cc1c[nH]c2ncc(-c3cccc(CO)c3)cc12	31.6µM
c1ccc(-c2noc(-c3cncnc3NCc3ccco3)n2)cc1	-
Cc1cn2nc(C(=O)NCc3ccc(F)cc3)cc2c(N(C)Cc2ccccc2)n1	25µM
COCCOc1ccc2c(n1)CCN(C(=O)CCc1ccccc1)C2	-
COC(=O)c1ccc(OCC(=O)NCC(F)(F)F)cc1	-
CC(C)(C)c1ccnc(N[C@H]2CO[C@H]3[C@@H]2OC[C@@H]3NC(=O)CCCC(=O)O)n1	-
Cc1ncc(-c2ccc(C)c(S(=O)(=O)Nc3ccc(OC(F)(F)F)cc3)c2)o1	-
O=C(O)c1cc(Cl)ccc1F	-
SMILES	KDM5B inh
O=C(Cn1ncc2c1-c1ccccc1OC2)N1CCN(c2cccc(Cl)c2)CC1	-
Cc1cc(C)c2c(C)c(C(=O)Nc3nonc3-c3cccs3)oc2c1	-
Cn1c(C(=O)NCc2ccoc2)nc2nc(-c3ccccc3)c(Cl)cc21	35.5µM
COc1ccc(C(C)=O)c(OCc2cc(Br)ccc2OC)c1	-
CN(C)c1ncc2c(n1)C(C)(C(=O)NCc1ccc3c(c1)OCO3)CCC2 (stereo not drawn)	31.6µM
O=C(OCCOc1ccccc1)c1ccc2nccnc2c1	-
Cc1nc(C(=O)NC2CCN(c3ncccc3C#N)CC2)cs1	28.2µM
CCC(C)NC(=O)Cc1csc2nc(C)c(-c3cc(C)n(-c4ccc(C)cc4)n3)c(=O)n12 (stereo not drawn)	28.2µM
O=C(CCNc1c(-c2cccc(F)c2)nc2cnccn12)NCc1ccc(Cl)cc1	28µM
N#C/C(=C/c1ccc(OC(F)F)cc1)C(=O)Nc1ccccc1Oc1ccccc1	-
Cc1ccc(C(=O)NC(c2cccnc2)c2cc(C)ccc2C)cc1 (stereo not drawn)	-
Cc1ccc(C(=O)N2CCC(n3cc(-c4nc(-c5ccccc5)no4)nn3)CC2)s1	-
N#Cc1ccc(CN2CCC3(CC2)COc2ccccc2C(=O)N3)cc1	-
COc1ccc(C)cc1NC(=O)Cn1c(N2CCc3ccccc3C2)nc(C)cc1=O	-
CN(C)c1ccc(-c2noc([C@@H]3CCCN3C3CCOCC3)n2)cn1	-
Cc1ccc(-c2ccc3nnc(CNC(=O)c4ccc5c(c4)OCO5)n3n2)cc1	-
Cc1nc(SCC(=O)NC(C)(C#N)C(C)C)n(C2CCCC2)c1C (stereo not drawn)	-
COc1cc2ccccc2cc1C(=O)N1CCN(CC(=O)Nc2ccccc2Cl)CC1	-
O=C(NCCN1CCCCC1)c1ccc(N2CC3CC(C2)[C@H]2CCCC(=O)N2C3)nc1 (stereo partly drawn)	-
COC1CN(c2ccc(C)cc2)C12CCN(C(=O)COc1ccc(F)cc1)CC2 (stereo not drawn)	-
Cc1cccc(CN2CCN(C(=O)c3n[nH]c(=O)c4ccccc34)CC2)c1	-
CCc1ccc(-c2ccc3nnc(SCC(=O)Nc4cccc(C(C)=O)c4)n3n2)cc1	-
CCOc1c(/C=C/c2ccc3cccc(O)c3n2)cccc1OC	-
Cc1cc(=O)n(CC(=O)NCc2ccc(F)cc2)c(N2CCc3ccccc3C2)n1	-
Cc1cccc(C)c1NC(=O)C1CCCN(c2cnc3ccccc3n2)C1 (stereo not drawn)	-
SMILES	KDM5B inh
CN(CC(=O)Nc1cccc(F)c1)CC(=O)Nc1cccc2ccccc12	-
CCCS(=O)(=O)Nc1ccc2n(c1=O)C[C@H]1C[C@@H]2CN(C(=O)c2ccc(-c3ccccc3)cc2)C1	20µM
O=C(Nc1nccs1)c1ccc2c(c1)OCCN(CCC(F)(F)F)C2	-
Cc1cc(C)c2c(c1C)OC/C2=N/O	-
CS(=O)(=O)N1CCC(C(=O)Nc2cccc(OCc3ccc(F)cc3)c2)CC1	-
COc1ccccc1CNC(=O)CN1CCC(c2nc3cc(Cl)ccc3s2)CC1	-
Cc1ccccc1OCc1nc(C2CCOC2)no1 (stereo not drawn)	-
CCc1ccc(CNc2ncncc2-c2nc(-c3ccccc3)no2)cc1	28µM
COCc1nnc2n1CCC(NC(=O)c1ccc3cc[nH]c3c1)CC2 (stereo not drawn)	28.2µM
Cc1ccc(-c2cccc(C=O)c2)c(C)c1	-
O=C(NCCc1ccccn1)c1ccc(Cl)cc1	-
Cc1cn2nc(C(=O)Nc3ccc(Cl)cc3)cc2c(N(C)Cc2ccccc2)n1	28µM
Cc1nc(N2CCC(NC(=O)c3ccccn3)CC2)cc(C(F)(F)F)n1	-
O=C(O)c1ccc(CNCc2cccc(Br)c2)cc1	-
COc1ccc(Cl)cc1NC(=O)Cn1c(-c2ccc(F)cc2)nc(C)c(CCO)c1=O	-
Cc1cc2nc(CSc3nc4ccc(NC(=O)Cc5ccccc5)cc4s3)cc(=O)n2o1	-
COc1ccc(NC(=O)COc2coc(CN3CCSCC3)cc2=O)cc1OC	-
Cc1ccc(-c2[nH]ncc2CNC(C)c2cccs2)cc1 (stereo not drawn)	-
Cc1cc(OCC(=O)NCc2ccc(-c3nc4ncccc4o3)cc2)ccc1Cl	-
CCc1nc2c(c(-c3ccc(O)cc3)n1)CCN(Cc1ccc(C(F)(F)F)cc1)CC2	-
CN(C)[C@@H]1CN(C(=O)CCc2ccccc2)CC[C@]1(O)c1ccccc1	-
O=C(CSc1nc(-c2ccc3c(c2)OCO3)nc2cc(=O)[nH]n12)NCCc1ccccc1	-
O=C(c1ccc(OC2CCN(C(=O)c3ccoc3)CC2)nc1)N1CCOCC1	-
CCCCOc1ccc(C(=O)NC(=S)NCCCO)cc1Br	-
Cc1ccc(CNC(=O)C2(CC(=O)NC(C)C)CCCC2)cc1	-
